Bioassay records deposited in PubChem BioAssay by National Center for Advancing Translational Sciences (NCATS).
HCMV inh: qHTS Assay for inhibitors of the human cytomegalovirus (HCMV). AID 1259415, 2018. HFF cells, HCMV-luciferase reporter, 72 h; hits give low values. 410,000 compounds, 4.5% hits. activity change, negative = inhibition, % at 57.5 µM; in the data active means activity change below about -60%; inconclusive means no clear call, values can overlap the other calls; inactive means above about -39%
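HFF cells seeded 16 h at 37C, treated with compounds, infected with luciferase-reporter HCMV at MOI 1 PFU/cell; luciferase read at 72 h post infection, normalized to buffer-only and Salinomycin controls.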
Pf growth 48h: Primary qHTS for delayed death inhibitors of the malarial parasite plastid, 48 hour incubation | P. falciparum luciferase growth in erythrocytes, 48 h | Potency, µM (highest dose often 28.7 µM), usual class: inhibitors | 310,000 compounds, 5.9% hits | AID 504832, 2011
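Parasite viability was followed by luminescence of a genomically integrated firefly luciferase. Cultures held 0.1% parasitemia at 2% hematocrit (final), incubated under 5% CO2 at 37 C.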
SARS PLpro yeast: qHTS of Yeast-based Assay for SARS-CoV PLP; S. cerevisiae expressing SARS-CoV PLpro, growth rescue; Potency, µM (series often up to 32.9 µM), hits mostly activators; 330,000 compounds, 0.19% hits; AID 485353, 2010; calls by dose curve; further: nearly all actives have a fitted effect of over 55% in size
Pf growth 96h: Primary qHTS for delayed death inhibitors of the malarial parasite plastid, 96 hour incubation. P. falciparum luciferase reporter growth, 96 h. Potency, µM (titrated, usually from 28.7 µM), usual class: inhibitors. 320,000 compounds, 6.9% hits
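Parasite growth measured via integrated firefly luciferase reporter in P. falciparum. Infected erythrocytes at 2% hematocrit, 0.05% parasitemia final were treated 96 hours at 37 C under 5% CO2, and luminescence was read.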
Sm TGR inh: qHTS Assay for the Inhibitors of Schistosoma Mansoni Peroxiredoxins; AID 485364, 2010; Potency, µM (highest dose often 114 µM), hits mostly inhibitors; 360,000 compounds, 3% hits; purified TGR, DTNB reduction, TNB absorbance 405 nm; further: nearly all actives have a fitted effect of over 60% in size
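First, TGR (20 nM dispensed) and NADPH were mixed with compound. Second, a 15 min room-temperature incubation followed. Third, further NADPH and then DTNB were added to start the reaction. Finally, TNB absorbance was monitored kinetically.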
HCV inh: qHTS Assay for Inhibitors of Hepatitis C Virus (HCV); Huh7.5.1 HCVcc-Cre infection, luciferase reporter, 44 h; Potency, µM (top dose mostly 41.8 µM), most hits filed as inhibitors; 340,000 compounds, 3.4% hits; AID 651820, 2012
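Infectious HCVcc-Cre (~0.5 moi) was added to cells just after compound, with cells seeded 4 h earlier at 1,000 per well. Luciferase activity after 44 h culture reported infection; substrate was incubated 15 min at room temperature before reading.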
Large screens that a line does not name were inactive. Sampled rows, rich in hits. Any-hit rate of the full collection: about 15%. Unless noted, the call rests on the fitted dose curve; in most records, active means well fitted curve in the direction sought with a large enough effect; inconclusive means small, poorly fitted or top-dose-only effect, or another doubt; inactive means no such curve, though single readings can be large; an effect the other way counts as inactive or inconclusive.

CCN1CCN(c2ccc(NC(=O)c3ccc4c(c3)[nH]c(=O)n4Cc3ccc(OC)cc3)cc2)CC1	HCMV inh inconclusive, Pf growth 48h inconclusive, Pf growth 96h 10.4µM, HCV inh inconclusive
CCc1sc(C(=O)Nc2nccs2)cc1C	none
CC1=C(c2ccc(NN=C(C#N)C#N)cc2)NNC(=O)C1	none (no result: HCMV inh, SARS PLpro yeast, Sm TGR inh, HCV inh)
O=C(OC(C(=O)Nc1cccc(C(F)(F)F)c1)c1ccccc1)C1CCCCC1 (stereo unspecified)	Pf growth 48h inconclusive, Pf growth 96h 6.57µM
CC1CCCCC1NS(=O)(=O)c1ccc(S(=O)(=O)NCc2ccncc2)cc1 (stereo unspecified)	Pf growth 48h 15µM, Pf growth 96h inconclusive, HCV inh inconclusive (no result: HCMV inh)
COc1cccc(CN(C)CC2CCCN(CCc3ccccc3C)C2)c1 (stereo unspecified)	Pf growth 96h inconclusive, HCV inh 11µM
Cc1nn(C)c(C(=O)NCc2ccc(Cl)cc2)c1Cl	HCMV inh -80, HCV inh inconclusive
C=CCc1cc2c(oc(=O)c3ccccc32)c(C)c1O	Pf growth 96h 14.7µM
CC(=O)Oc1ccc(N2C(=O)C3C(C2=O)C2C=CC3C23CC3)cc1[N+](=O)[O-] (stereo unspecified)	Pf growth 96h inconclusive, Sm TGR inh 18µM
Fc1ccc(CNC(=S)Nc2cccc(C(F)(F)F)c2)cc1	Pf growth 48h inconclusive, HCV inh inconclusive (no result: SARS PLpro yeast)
COc1cc(CC(=O)OCC(=O)N2CCCCC2)cc(OC)c1OC	HCMV inh inconclusive
CS(=O)(=O)c1ccc(C(=O)Nc2ccc(N3CCOCC3)cc2)c(Cl)c1	none
CC(C)(C)C(=O)Nc1sc2c(c1-c1nc3ccccc3[nH]1)CCCC2	HCMV inh -107.4, Pf growth 48h 9.28µM, Pf growth 96h inconclusive, HCV inh inconclusive
CSc1ccc(CC(=O)N2CCC(n3nccc3NC(=O)C3CC3)CC2)cc1	Pf growth 96h inconclusive
NC(=O)NC(=O)CSc1nnc(-c2ccc(Cl)cc2)n1CC1CCCO1 (stereo unspecified)	none
CCOc1ccc(C2=C(C(=O)CC)Sc3nncn3N2C(=O)CC)cc1	HCMV inh -101 (no result: Pf growth 48h, SARS PLpro yeast, Pf growth 96h, HCV inh)
CCOc1ccc(CCNC(=O)CN2C(=O)NC3(CCCCC3)C2=O)cc1OCC	none
COc1ccc(Cl)cc1NC(=O)c1nc2nc(C)cc(C(F)F)n2n1	none (no result: Pf growth 48h)
O=C(O)c1ccc2c(c1)C(=O)N(CCc1c[nH]c3ccccc13)C2=O	none
COc1ccc(/C=N/NC(=O)CCn2cnc(-c3ccccc3)c2-c2ccccc2)cc1	HCMV inh -82.6, Pf growth 48h inconclusive
Cc1ccc(-c2c(C)n3c4c(=O)n(C)c(=O)n(C)c4nc3n2CCCO)cc1	HCMV inh -73 (no result: Pf growth 48h, SARS PLpro yeast, Pf growth 96h, HCV inh)
Cc1nn(-c2ccccc2)c(C)c1/C=N\NS(=O)(=O)c1ccc(Cl)cc1	none (no result: Pf growth 48h)
CSc1ccccc1NC(=S)Nc1cccc(C(F)(F)F)c1	HCV inh inconclusive (no result: Pf growth 96h)
Cc1cc(NC(=O)OC(C)(C)C)c(-n2nnnc2C(C(=O)c2ccc3c(c2)OCO3)N2CCCCC2)cc1C (stereo unspecified)	none (no result: Pf growth 48h, SARS PLpro yeast, Pf growth 96h, Sm TGR inh, HCV inh)
CCc1ccccc1NC(=O)CN(C)C(=O)Cn1ncc(Cl)c(Cl)c1=O	HCMV inh -99, Sm TGR inh inconclusive, HCV inh 2.8µM
COc1ccc(NS(=O)(=O)c2cccc(NC(=O)C3=NN(c4ccccc4)C(=O)CC3)c2)cc1	Pf growth 48h inconclusive, Pf growth 96h 7.4µM
COc1ccc(NS(=O)(=O)c2cc(NC(=O)C3=NN(c4ccccc4)C(=O)CC3)ccc2C)cc1	none (no result: Pf growth 48h, SARS PLpro yeast, Pf growth 96h, Sm TGR inh)
CCCCNC(=O)C1(C)CCC(=O)N1CCCn1ccnc1 (stereo unspecified)	HCMV inh -71 (no result: Pf growth 48h, SARS PLpro yeast, Pf growth 96h, Sm TGR inh, HCV inh)
Cc1noc(NS(=O)(=O)c2ccc(NC(=O)c3cc(S(=O)(=O)N(C)c4ccccc4)ccc3Cl)cc2)c1C	none (no result: Pf growth 48h, SARS PLpro yeast, Pf growth 96h, Sm TGR inh)
CC#CCN1c2ccccc2[C@]23C[C@@H](C(=O)OC)N(C(=O)NC4CCCCC4)C2=NC(C(=O)OC)=C(C(=O)OC)[C@H]13	none (no result: Pf growth 48h, SARS PLpro yeast, Pf growth 96h, Sm TGR inh)
CCN1CCN(C(=S)Nc2cc(S(=O)(=O)N(CC)CC)ccc2C)CC1	none
Cc1nc2ccc(NC(=O)c3ccc(Cl)c([N+](=O)[O-])c3)cc2s1	none
Fc1ccccc1N1CCN(C2CCN(Cc3c[nH]c4ccccc34)CC2)CC1	Pf growth 96h 3.7µM, HCV inh inconclusive (no result: Pf growth 48h)
